The text below walks through data of PubChem BioAssay AID1645870 (National Center for Advancing Translational Sciences (NCATS), 2021).

“And” between values parts separate entries of the source, which are not always exact repeats. Equal entries are not always repeated. Screen size: about 59,000 compounds; about 1,500 (2.5%) were called active. Not shown: some 10% with an inconclusive outcome. The call rests on the fitted dose curve; in most records, active means well fitted inhibition curve with a large enough effect; inconclusive means small, poorly fitted or top-dose-only effect; inactive means flat fitted curve, though single readings scatter. The entries come from a sample that favours actives as a whole. A call without a number means that no potency is given here. Some compounds were tested as several samples or in several runs, with calls that do not always agree.
Potency means the concentration at half of the fitted maximal effect.

Chain of N-terminal Xaa-Pro-Lys N-methyltransferase 1 (Homo sapiens) (Q9BV86 whole entry, looked up): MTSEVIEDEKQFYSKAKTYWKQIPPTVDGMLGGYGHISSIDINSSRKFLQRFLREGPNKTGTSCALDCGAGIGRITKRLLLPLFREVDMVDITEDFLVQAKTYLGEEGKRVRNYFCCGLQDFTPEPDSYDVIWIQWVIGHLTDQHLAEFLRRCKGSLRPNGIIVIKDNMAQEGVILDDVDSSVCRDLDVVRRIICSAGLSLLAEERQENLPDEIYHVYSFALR

The test addresses N-terminal Xaa-Pro-Lys N-methyltransferase 1 (Homo sapiens) (UniProt Q9BV86). As to the kind of experiment: Primary qHTS for Inhibitors of N-terminal methyltransferase 1 (NTMT1): MTaseGlo Assay. Further: nearly all actives have a fitted effect of over 65% in size. The following applies: NTMT1 MTase-Glo SAH luminescence, purified enzyme; series mostly up to 114 µM. An excerpt:
Assay Submitter (PI): Rong Huang Ph.D.
Purdue University, West Lafayette, IN 47907
The N-terminal methytransferase 1 is the first methyltransferase that methylates protein alpha-N-amines and plays an important role in regulating cell mitosis, chromatin interactions and DNA repair. It is observed to be over-expressed in various cancer patient tissues like malignant melanoma and colorectal cancer tissues. Knockdown of NTMT1 in cancer cells causes cell mitotic defects and enhances sensitivity to DNA damaging chemotherapeutics. […] These critical cellular processes in which NTMT1 is implicated, coupled with emerging links to cellular dysfunction, strengthen the inference that NTMT1 is a compelling novel anticancer target. Progress have been made in understanding the molecular properties of NTMT1 and the biological consequences of protein alpha-N-terminal methylation, but there are no specific small molecule probes available for NTMT1 to fully characterize its MTase activity. To address this unmet need, a panel of assay is created and established to enable quantitative high-throughput screening (qHTS) for novel, potent, and selective small molecule NTMT1 inhibitors. Two orthogonal qHTS that use different reagents (ThioGlo vs. MTaseGlo) are developed for primary robotic screening against the NCATS chemical library of more than 400,000 small molecules. Identified inhibitors are reacquired, validated, and further characterized.
MTaseGlo Assay is a luminescence screen that measure the activity of methyltransferases based on the reaction product S-adenosyl homocysteine (SAH). The substrate SAM is converted to SAH upon enzyme activation. MTase-Glo reagent and detection solution convert SAH to ATP and measure the light from the luciferase reaction.
Materials: NTMT1 enzyme, substrate SPKRIA, control peptide RCC1-6 is provided by the Huang laboratory.
SEQUENCE No. (e.g., 1, 2, 3, etc.); […] (e.g., Cells, Incubation, Reagent, etc.); VALUE; DESCRIPTION
1; Enzyme; 3 uL; Dispense enzyme mixture (final concentrations of 125 nM NTMT1 and 100 uM SAM) into Greiner 1536-well white / solid bottom assay plate (Greiner Bio One, Monroe, NC).
2; Compounds; 23 nL; Compounds and controls were transferred via a Kalypsys Pin Tool (Wako USA) equipped with a 1536-slotted pin array (Wako Automation, Richmond, VA)
3; Incubation; 15 min; Incubate at room temperature
4; Substrate; 1 uL; Dispense 1 uL of substrate at final concentration of 1 uM. Buffer solution was dispensed in control wells. The assay plate was covered with metal lids.
5; Incubation; 30 min; Incubate at room temperature, protected from lights.
6; Reagent; 1 uL; Dispensed 5x MTase-Glo detection reagent (R) into the assay plate. The plate was covered with metal lids.
7; Incubation; 30 min; Incubate the assay plates at room temperature in the dark to allow for SAH to be converted to ADP.
8; Reagent; 5 uL; Dispense 5 uL of 1x MTase-Glo Detection Solution (R) to allow for ADP to be converted to ATP which was then detected with a luciferase reaction.
9; Centrifuge; 15 sec; Centrifuge the assay plate for 15 seconds at 1000 RPM.
10; Incubation; 30 min; Assay plates were incubation at room temperature in the dark.
11; Detection; Luminescence; Plates were read on ViewLux detector (PerkinElmer). Data were normalized to no-enzyme (0% activity) and no-inhibitor (DMSO; 100%) controls, and the resulting percent inhibition data were fitted to a 4-parameter Hill equation using GraphPad Prism.
On the technique in general: In qHTS, concentration-response curves come from the screen itself.
Consider `Cc1nc(-c2ccccc2C(C)C)nc(NCc2ccc(-c3cccnc3)cc2)c1C`, for which the Potency result was “inactive”.

Take `COc1ccc(Cn2ccn(Cc3cccc(OC)c3)c(=O)c2=O)cc1`: the Potency result was “inactive”.

In the case of `CC(C)(c1ccc(OCC(O)CO)cc1)c1ccc(OCC(O)CCl)cc1` (stereo not given), the Potency result was “inactive”.

For the compound `OCc1cnc(SCc2ccc(F)cc2)n1Cc1ccc(F)cc1`, the Potency was 89.1 µM (active).

For `Nc1ccc(C(=O)Nc2ccccc2N)cc1`, the Potency entry is “inactive”.

With `O=C(Nc1nnc(-c2ccncc2)s1)Nc1cc(C(F)(F)F)ccc1F`, the Potency entry is “inactive”.

In the case of `NC(=O)c1cnc2[nH]ccc2c1NC1C2CC3C[C@H]1CC(O)(C3)C2` (stereo not given in full), the Potency entry is “inactive”.

Regarding `CN(C)C/C=C/C(=O)Nc1ccc(C(=O)N2CCC[C@@H](Nc3ncc(Cl)c(-c4c[nH]c5ccccc45)n3)C2)cc1`, the Potency entry was “inactive”.

For `O=C(CSc1ncc(CO)n1Cc1ccc(F)cc1)NCc1ccco1`, the Potency entry is “inactive”.

In the case of `Fc1ccccc1-c1ccc(Nc2nc(-c3ccncc3)nc3ccccc23)cc1F`, the Potency result is “inactive”.

`COc1ccc(C2Nc3ccccc3C(=O)N2Cc2ccco2)cc1COc1cccc(NC(C)=O)c1` (stereo not given): the Potency entry was “inactive”.

As for `COc1ccccc1-c1c[nH]c2ncc(-c3cncc(C(=O)N(C)C)c3)cc12`, the Potency is 39.8 µM (active).

As for `N#Cc1c(N)nc(N)nc1N[C@H](c1nc2c(F)ccc(Cl)c2c(=O)n1-c1cccnc1)C1CC1`, the Potency result is “inactive”.

Regarding `O=C1COc2cc([S+](=O)([O-])Nc3ccc(Cl)c(Cl)c3)c(Cl)cc2N1`, the Potency result is “inactive”.

Consider `COc1ccc(Cn2ccn(CC(=O)Nc3cc(C)ccc3C)c(=O)c2=O)cc1`, for which the Potency is 79.4 µM (active).

As for `FC(F)(F)c1cccc(N2CCN(C(=S)Nc3ccncc3)CC2)c1`, the Potency entry is “inactive”.

With `OC1CCC(Nc2nc(-c3ccccc3)nc3[nH]ccc23)CC1` (stereo not given), the Potency result was “inactive”.

Regarding `Fc1cc(Nc2nc(-c3ccncc3)nc3ccccc23)ccc1-c1ccc(F)c(F)c1F`, the Potency entry is “inactive”.

Take `CCOC(=O)c1c(CNCc2ccccc2F)c2sc(C)cc2n1C`: the Potency result is “inactive”.

Regarding `Cc1cc(NC(=O)Nc2nnc(-c3ccncc3)s2)ccc1Cl`, the Potency result was “inactive”.

In the case of `N#Cc1nc(Nc2cccc(Cl)c2)nc(NC2CCCC2)n1`, the Potency result was “inactive”.

For the compound `N#Cc1ccc(OC2=NS(=O)(=O)c3ccccc32)cc1`, the Potency result is “inactive”.

In the case of `CN1CCOc2cc(S(=O)(=O)N3CCN(S(=O)(=O)c4c(F)cccc4F)CC3)cnc21`, the Potency entry was “inactive”.

For `COc1cccc(C(=O)Nc2ccc3nc4n(c(=O)c3c2)CCCCC4)c1`, the Potency was 50.1 µM (active).

Consider `Cc1ccc(N2CCN(C(=S)Nc3cc(C)ccn3)CC2)cc1`, for which the Potency is 79.4 µM (active).

Consider `[O-][n+]1onc(-c2ccccc2)c1CO`, for which the Potency result was “inactive”.

For `CC(C)c1ccccc1-c1nc(NCc2ccc(-c3cccnc3)cc2)c2occc2n1`, the Potency result was “inactive”.

Consider `Cc1cc(C)n2ncc(C(=O)Nc3ccc(C)c(C)c3)c2n1`, for which the Potency result was “inactive”.

With `NC(=O)C1CCN(c2cc(-c3ccc4c(c3)OCCCO4)ncn2)CC1`, the Potency result is “inactive”.

As for `Cc1ccc(-c2cc(C(=O)Nc3cccc(Cl)c3)c3ccccc3n2)cc1C`, the Potency result is “inactive”.

For the compound `CN(CC(F)(F)F)c1nc(NCc2ccc(-c3cccnc3)cc2)c2ccccc2n1`, the Potency result is “inactive”.

As to `Cc1cc(C)c(/C=C2\C(=O)Nc3ccccc32)[nH]1`, the Potency result was “inactive”.

Regarding `COC(=O)c1ccc(NC(=O)c2cc(-c3ccc(C)c(C)c3)nc3ccccc23)cc1`, the Potency entry is “inactive”.

In the case of `Cc1ccc(S(=O)(=O)Nc2ccccc2C(=O)Nc2ncc(-c3ccccc3)s2)cc1`, the Potency result was “inactive”.

`Cc1cc(C2N=C(Nc3nc4ccccc4o3)NC3=C2C(=O)CCC3)n[nH]1` (stereo not given): the Potency entry was “inactive”.

For `COc1ccc(NC(=O)c2cnn3c(-c4ccccc4)cc(C)nc23)cc1`, the Potency entry was “inactive”.

Take `CCOC(=O)C1CCN(C(=O)C(C)(C)NC(=O)Nc2ccc(F)c(F)c2)CC1`: the Potency entry was “inactive”.

In the case of `O=C(CSc1nnc(-c2cccc([S+](=O)([O-])N3CCCC3)c2)n1-c1ccccc1)Nc1cccc(C(F)(F)F)c1`, the Potency result was “inactive”.

Regarding `FC(F)(F)c1cc(Cl)cc(-c2ccc(CNc3nc(-c4ccccc4C(F)(F)F)nc4ccccc34)cc2)c1`, the Potency result is “inactive”.

Take `O=C(Nc1nc2c(s1)CCCC2)c1ccccc1F`: the Potency is 35.5 µM (active).

As for `O=C(Nc1ccc(Cl)c(Cl)c1)Nc1nnc(-c2ccc(F)cc2)s1`, the activity change, negative = inhibition was 2.77% [at 57.5 µM] (inactive).

For the compound `Fc1cc(Nc2nc(-c3ccncc3)nc3ccccc23)ccc1-n1cncn1`, the Potency result was “inactive”.

With `C[S+](=O)([O-])c1ccc(-c2ccc(=O)n(CC(=O)NCCc3ccccc3)n2)cc1`, the Potency entry is “inactive”.

Turning to `Cc1ccc(N[S+](=O)([O-])c2cc3c(cc2N[C@@H](C)CO)NC(=O)CC3)cc1N[C@@H](C)CO`, the Potency entry was “inactive”.

As to `Cc1noc(C)c1-c1ccc2ncnc(NCc3ccc(F)c(F)c3)c2c1`, the Potency result was “inactive”.

With `O=C(Cc1ccccc1)Nc1sc2c(c1C(=O)Nc1ccc(Br)cc1)CCC2`, the Potency result is “inactive”.

In the case of `COc1cc(NC(=O)c2cc3ccc4cccnc4c3[nH]2)cc(OC)c1OC`, the Potency entry is “inactive”.

In the case of `CCN(CCCNC(=O)c1cc2c(=O)n(CC)c3ccccc3c2s1)Cc1ccccc1`, the Potency is 79.4 µM (active).

Consider `N#CSc1cc(SC#N)c(N)nc1N`, for which the Potency is 7.8 µM (active).

With `O=S(=O)(Nc1cccc2ccccc12)c1ccc(NCc2ccc(Br)cc2O)cc1`, the Potency result was “inactive”.

In the case of `O=C(CNC(=O)c1ccccc1)OC(C(=O)Nc1cc([N+](=O)[O-])ccc1F)c1ccccc1` (stereo not given), the Potency entry is “inactive”.

In the case of `CCOc1ccc(CCNC(=O)c2cnon2)cc1OCC`, the Potency result was “inactive”.

On to `Cc1ccccc1-c1ccc(NC(=O)c2cccs2)cn1`, for which the Potency entry was “inactive”.

As for `CCOc1cc(CCNC(=O)c2cc3sccc3n2Cc2ccccc2)cc(F)c1OCC`, the Potency entry was “inactive”.

On to `N#Cc1ccc(NC(=O)Nc2nnc(-c3ccncc3)s2)c(Cl)c1`, for which the Potency result is “inactive”.

Consider `Fc1ccc(Cl)cc1-c1nc(Nc2ccncc2)c2nccnc2n1`, for which the Potency entry was “inactive and 39.8 µM (active)”.

`Cc1ccc(OCCn2c(CCNC(=O)Cc3cccc4ccccc34)nc3ccccc32)cc1`: the Potency result is “inactive”.

On to `COc1cc(NS(=O)(=O)c2ccc(C)cc2)ccc1C(=O)Nc1nc(-c2ccccc2)cs1`, for which the Potency result was “inactive”.

On to `CCc1ccc(NC(=O)c2cnn3c(C)cc(-c4ccccc4)nc23)cc1`, for which the Potency entry was “inactive”.

On to `COc1ccc(-c2nc3c(c(SCC(=O)Nc4ccc(C(=O)O)cc4)n2)Cc2ccccc2O3)cc1`, for which the Potency was 11.2 µM (active).
